Compound activity deposited in PubChem by National Center for Advancing Translational Sciences (NCATS).
Most compounds without a hit are left out; they make up all but 12% or so of the library.
Lassa entry inh: Lassa virus entry inhibition; Potency, µM (doses to about 37.9 µM), without a hit: top-dose activity change, negative = inhibition, most hits filed as inhibitors; Lassa virus pseudotype entry inhibition, cell reporter; AID 540256; actives 1.2% (n = 300,000); calls by dose curve; tested in HEK293 cells; note: potency is the fitted concentration of half-maximal effect; % is set by controls: 0 for no effect and ±100 for the full control effect; nearly all actives have a fitted effect of over 50% in size
Marburg entry inh: Marburg virus entry inhibition; Potency, µM (highest dose often 37.8 µM), for inactives: top-dose activity change, negative = inhibition, most hits filed as inhibitors; AID 540276; Marburg virus pseudotyped entry inhibition, cell reporter; actives 1.8% (n = 300,000); calls by dose curve; tested in HEK293 cells; note: potency is the fitted concentration of half-maximal effect; % is set by controls: 0 for no effect and ±100 for the full control effect
Cycloheximide cs: counter-screen for Shiga toxin inhibitors: cycloheximide protein synthesis inhibition. cell reporter, cycloheximide protein synthesis inhibition counterscreen. max response, %. actives 12% (n = 300,000). AID 2314; in the data active = max response mostly above about 13%, no sharp cut-off; inactive = mostly below about 14%; note: read at 38.3 µM for the half of the compounds with a filed dose; 0% is about no effect
Shiga toxin inh: blocks Shiga toxin action in Vero cells. Vero cells, Shiga toxin protein synthesis inhibition reporter. AID 2315. inhibition, % at 38.7 µM. actives 9.2% (n = 290,000); in the data active = inhibition mostly above about 28%, no sharp cut-off; inactive = mostly below about 43%; note: 0% is about no effect
An asterisk follows results filed as active; ? = inconclusive; . = no result given; [ ] = dose if it differs, or a comment.

SMILES	Lassa entry inh	Marburg entry inh	Cycloheximide cs	Shiga toxin inh
COc1ccc(C(=O)COc2ncnc3cc(Cl)ccc23)cc1	?	-8%[46.1 µM]	2	17
O=C(NCc1ccccc1)c1ccc(NC(=O)c2ccco2)cc1	21%[46.1 µM]	8%[46.1 µM]	-4	6
c1coc(-c2nc3nc4ccccc4nc3n2CC2CCCO2)c1 (centres undefined)	2%	0%	-7	-1
CC1OC(OC2C(O)CC(OC3C(O)CC(OC4CCC5(C)C(CCC6C5CCC5(C)C(C7=CC(=O)OC7)C(O)CC65O)C4)OC3C)OC2C)CC(O)C1O (centres undefined)	0.32µM*	?	.	.
Cc1cccc(-c2noc(-c3cccnc3NCc3ccc(Cl)cc3)n2)c1	-2%[46.1 µM]	4%[46.1 µM]	.	.
CCOC(=S)SCc1cn2ccccc2n1	14%	-16%[46.1 µM]	30*	42*
CCC[C@H](N[C@@H](CCC)[C@H](O)c1ccccc1)[C@H](O)c1ccccc1	-28%[46.1 µM]	8.9µM*	.	.
COc1cc([N+](=O)[O-])ccc1NC(=O)C[n+]1cccc(C(C)=O)c1	-3%	-4%[14.2 µM]	9	10
CCN1CCN(C(=O)c2cc(COc3ccc(F)cc3F)on2)[C@@H](C)C1=O	?	?	8	10
CC(C)NC(=O)Nc1cccc(Cl)c1	11%	?	11	24
Cc1ccc(/C=C/C(=O)N2CCc3ccccc32)o1	?	?	50*	103*
COCC(C)N1CCC(Oc2ccc(C(=O)N3CCCC3)cc2)CC1 (centres undefined)	21%	-4%	1	10
c1ccc(COc2cccc(CNCc3cccnc3)c2)cc1	0%	-17%[46.1 µM]	9	13
O=S(=O)(c1ccccc1)c1nc(-c2ccco2)oc1NCc1ccco1	19%	?	2	-2
O=c1c2ccccc2oc2ccc(Oc3ccccc3)cc12	.	.	41*	42*
Brc1c(OCCOCCn2cncn2)ccc2ccccc12	11%	1%	20*	27*
O=C(COC(=O)c1ccco1)Nc1ccc2c(c1)OCCO2	11%	0%	56*	79*
O=C(NCc1ccco1)C(c1ccccc1)N(Cc1ccccc1)C(=O)Cn1nnc2ccccc21 (centres undefined)	?	-31%[46.1 µM]	18*	40
CN(C)c1ccc(-n2cccc2)cc1	0%	6%[46.1 µM]	16*	20
COc1ccc(NC(=O)c2cccc([N+](=O)[O-])c2)cc1	?	1%[46.1 µM]	59*	76*
O=C(N[C@H]1CC1c1ccccc1)c1ccc([N+](=O)[O-])cc1 (some centres undefined)	.	.	46*	112*
COc1ccc(C(=O)NCc2nnc(SCC(=O)N3CCCC3)o2)cc1	8%[46.1 µM]	-4%[46.1 µM]	-5	-14
CCOc1ccc(OCC)c(S(=O)(=O)NC2CC(C)(C)NC(C)(C)C2)c1	?	?	-1	-7
O/C(=C\c1nc2ccccc2nc1/C=C(\O)c1ccccc1)c1ccccc1	6%	2%	31*	102*
Cc1ccc(C)c(-n2cc(CNCCCn3cccn3)c(-c3ccccc3)n2)c1	?	10µM*	-1	-5
SMILES	Lassa entry inh	Marburg entry inh	Cycloheximide cs	Shiga toxin inh
COc1cccc(CN2CCN(c3ccc(F)cc3)C2=O)c1	0%[46.1 µM]	0%[46.1 µM]	34*	33
COc1cc([C@@H]2C(C#N)=C(N)Oc3cc(C)n(CCc4ccccc4)c(=O)c32)cc2c1OCO2	.	-22%	.	.
COc1cccc(-c2nc(-c3cccs3)no2)c1	?	?	43*	57*
COC(=O)N=Nc1c(O)[nH]c2ccc(Br)cc12	-9%	-14%	-1	5
COc1ccc(C)cc1S(=O)(=O)N(C)CC(=O)N1CCCC1	.	.	-1	.
S=c1nc(NCCc2ccccc2Cl)c2ccccc2[nH]1	?	?	26*	31
Cc1ccc(S(=O)(=O)CNC(=S)c2cccc(Cl)c2)cc1	-4%	15%	-5	-11
O=C(O)c1ccc(-c2nc(-c3ccccc3Cl)cs2)cc1	?	-6%[46.1 µM]	29*	143*
CC(C)c1cc(C(C)C)c(S(=O)(=O)Nc2cccc3cccnc23)c(C(C)C)c1	.	.	4	2
CCC[C@H]1C[C@H](C(=O)NC(C(C)Cl)C2O[C@@H](SC)C(OP(=O)(O)O)[C@@H](O)[C@@H]2O)N(C)C1 (some centres undefined)	.	.	-7	-5
C[n+]1cc2c3c(ccc2c2ccc4cc5c(cc4c21)OCO5)OCO3	.	0.89µM*	-15	-37
C/C(=N/NC(=O)CNC(=O)c1ccncc1)c1ccco1	3%	-11%[46.1 µM]	7	38
COc1ccc(C2=C(Nc3ccc(C)cc3)c3ccccc3C2=O)cc1	-16%	1%	1	-13
Cc1ccc(NC2CCCN(C(=O)CCCN3CCCCC3=O)C2)cc1C (centres undefined)	9%	-15%	13*	21
Cc1cccc(C)c1NC(=O)CNC(=O)c1ccc2nc[nH]c2c1	-11%	-2%[46.1 µM]	.	.
Cc1cc(=O)[nH]c(SCn2nnc3ccccc3c2=O)n1	-4%	2%	-4	-13
N/C(=N\OC(=O)c1ccc2ccccc2c1)c1ccccn1	?	?	-1	6
CCCCOc1ccc(SCCCN2CCOCC2)cc1	0%	-5%	.	.
CN(C)c1nc(Nc2ccccc2)nc(N(C)C)n1	22%	3.5µM*	3	14
